# Measured values: article PMC5540273 (PLoS ONE, 2017)
# How the values were obtained:
# Settings in all cases: concentration: 1 μM,replicates: in singlicate; n = 1
# SNARK = test system: T1, SNARK
# T1 construct: gene NUAK2
# SNRK = test system: SNRK
# SRC = test system: SRC
# SRMS = test system: SRMS
# SRPK1 = test system: SRPK1
# SRPK2 = test system: SRPK2
# SRPK3 = test system: SRPK3
# STK16 = test system: STK16
# STK33 = test system: STK33
# STK35 = test system: STK35
# STK36 = test system: STK36
# STK39 = test system: STK39
# SYK = test system: SYK
# SgK110 = test system: SgK110
# TAK1 = test system: T2, TAK1
# T2 construct: gene MAP3K7
# TAOK1 = test system: TAOK1
# TAOK2 = test system: TAOK2
# TAOK3 = test system: TAOK3
# TBK1 = test system: TBK1
# TEC = test system: TEC
# 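Also: KINOMEscan kinase panel screen.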
SMILES,%Inh (SNARK),%Inh (SNRK),%Inh (SRC),%Inh (SRMS),%Inh (SRPK1),%Inh (SRPK2),%Inh (SRPK3),%Inh (STK16),%Inh (STK33),%Inh (STK35),%Inh (STK36),%Inh (STK39),%Inh (SYK),%Inh (SgK110),%Inh (TAK1),%Inh (TAOK1),%Inh (TAOK2),%Inh (TAOK3),%Inh (TBK1),%Inh (TEC)
CN1CCN(CCCNc2nccc(-c3c(-c4ccc(F)cc4)nn4cc(C(N)=O)ccc34)n2)CC1 [GW622475],14%,0%,19%,0%,43%,0%,1%,25%,26%,0%,98.9%,23%,11%,7%,29%,13%,0%,10%,0%,8%
CC(C)c1nc(-c2cccc(NS(=O)(=O)c3ccccc3)c2)c(-c2ccnc(Nc3ccc4c(c3)CN(C)CC4)n2)s1 [GSK1649598],35%,1%,100%,99.5%,49%,0%,0%,28%,94.8%,63%,100%,85%,0%,0%,51%,97.2%,98.5%,97.8%,40%,94.2%
COc1cccc(C2=C(Nc3cccc(Cl)c3)C(=O)NC2=O)c1 [SB-341556],47%,9%,0%,0%,42%,0%,24%,14%,0%,94.9%,0%,8%,3%,0%,3%,21%,0%,23%,2%,0%
NC(=O)c1ccc(-c2cc3ncnc(SCC(=O)O)c3s2)cc1,0%,0%,0%,0%,0%,0%,0%,54%,0%,0%,0%,0%,0%,0%,0%,0%,0%,0%,8%,0%
CN(c1ccccc1CNc1nc(Nc2ccc3c(c2)CC(=O)N3)ncc1C(F)(F)F)S(C)(=O)=O,93.4%,0%,70%,0%,46%,0%,39%,99.9%,68%,0%,8%,0%,86%,0%,76%,92.7%,6%,86%,48%,0%
Cl.Nc1n[nH]c2cc(-c3ccccn3)ccc12 [GSK2189892],18%,0%,0%,0%,0%,0%,0%,22%,0%,0%,0%,0%,7%,0%,2%,0%,0%,0%,6%,0%
CCOC(=O)N1CCC(n2cnc(-c3ccc(F)cc3)c2-c2ccnc(N)n2)CC1 [SB-219952],0%,10%,0%,0%,9%,0%,28%,6%,0%,38%,47%,46%,13%,0%,42%,0%,3%,0%,16%,0%
CCCC(=O)Nc1n[nH]c2ncccc12 [SB-601436],0%,0%,0%,4%,16%,0%,10%,3%,0%,0%,4%,0%,8%,0%,0%,2%,3%,0%,0%,0%
Cc1ccc(C(=O)Nc2ccc(Oc3ccc4nc(NC(=O)C5CC5)cn4c3)c(F)c2)c(=O)n1-c1ccccc1,0%,0%,11%,0%,0%,23%,25%,17%,24%,0%,3%,25%,59%,0%,0%,0%,0%,0%,44%,55%
Cc1nnc(-c2ccc3occ(-c4ccc(S(C)=O)cc4)c3n2)o1 (centres unmarked),0%,0%,0%,0%,0%,0%,0%,11%,0%,45%,0%,0%,0%,3%,0%,0%,0%,0%,30%,0%
